Compound activity (PubChem BioAssay)
Yeast superoxide: reduction of superoxide in aged yeast, primary screen, HTS. S. cerevisiae aged cells, superoxide DHE fluorescence; active compounds read low. superoxide response (% of plate mean), % at 10 µM. actives 0.18% (n = 330,000);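 active = superoxide response under a set limit, about three screen SD below normal, cut at about 65% in these data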;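 also: yeast aged for seven days with compound at 30 °C before DHE staining; 100% = average MFI of all compound-treated wells on the plate with controls excluded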
aDG glyco act: activators of alpha-DG glycosylation, primary screen, uHTS, Pro5-aDG cells, AlphaScreen; alpha-DG glycosylation AlphaScreen (IIH6); 0% Pro5, 100% B10-LARGE cell signal; activation, % at 10 µM; actives 0.22% (n = 360,000);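 active = activation of at least 8% versus controls, or a plate z-score of at least 8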;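 also: Pro5 are CHO cells carrying HIG-tagged alpha-DG that lacks glycosylation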
MPTP block: mitochondrial permeability transition pore inhibitors, primary screen, biochemical, isolated mouse mitochondria, absorbance | Ca2+ swelling absorbance, 30 min | inhibition, % at 10 µM | actives 1.4% (n = 360,000);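 active = inhibition of 50% or more, scaled per plate between neutral and stimulator controls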;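 also: 0% = DMSO wells given calcium and 100% = 1 mM EGTA wells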
Mot1-301 SUMO: yeast Mot1-301 growth rescue at high temperature, primary screen, SUMOylation pathway inhibitor project, S. cerevisiae, ATP luminescence, 38.5C; S. cerevisiae Mot1-301 growth rescue; percent above DMSO median, 100 means doubled; growth rescue, % at 18.8 µM; actives 1% (n = 320,000); AID 2716, 2010;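 active = every valid replicate shows activation above 250% relative to neutral control wells; inactive = the rest, any valid replicate at or below 250%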;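 also: OY570 slx delta 5 strain wells were the positive control but not used for scaling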
FAS-TE inh: FAS thioesterase domain inhibitors, primary screen, biochemical, fluorescence intensity, uHTS; recombinant FAS-TE, OMFH fluorogenic substrate, fluorescence endpoint; actives 0.67% (n = 360,000); Fatty acid synthase (Homo sapiens), P49327; inhibition, % at 15 µM;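 active = compounds whose normalised, plate-corrected inhibition of enzyme fluorescence in the single-dose primary screen is 50% or more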;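 also: 0% = DMSO with enzyme and 100% = substrate without enzyme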
Target sequence (P49327 whole entry, looked up, the tested form may be a part): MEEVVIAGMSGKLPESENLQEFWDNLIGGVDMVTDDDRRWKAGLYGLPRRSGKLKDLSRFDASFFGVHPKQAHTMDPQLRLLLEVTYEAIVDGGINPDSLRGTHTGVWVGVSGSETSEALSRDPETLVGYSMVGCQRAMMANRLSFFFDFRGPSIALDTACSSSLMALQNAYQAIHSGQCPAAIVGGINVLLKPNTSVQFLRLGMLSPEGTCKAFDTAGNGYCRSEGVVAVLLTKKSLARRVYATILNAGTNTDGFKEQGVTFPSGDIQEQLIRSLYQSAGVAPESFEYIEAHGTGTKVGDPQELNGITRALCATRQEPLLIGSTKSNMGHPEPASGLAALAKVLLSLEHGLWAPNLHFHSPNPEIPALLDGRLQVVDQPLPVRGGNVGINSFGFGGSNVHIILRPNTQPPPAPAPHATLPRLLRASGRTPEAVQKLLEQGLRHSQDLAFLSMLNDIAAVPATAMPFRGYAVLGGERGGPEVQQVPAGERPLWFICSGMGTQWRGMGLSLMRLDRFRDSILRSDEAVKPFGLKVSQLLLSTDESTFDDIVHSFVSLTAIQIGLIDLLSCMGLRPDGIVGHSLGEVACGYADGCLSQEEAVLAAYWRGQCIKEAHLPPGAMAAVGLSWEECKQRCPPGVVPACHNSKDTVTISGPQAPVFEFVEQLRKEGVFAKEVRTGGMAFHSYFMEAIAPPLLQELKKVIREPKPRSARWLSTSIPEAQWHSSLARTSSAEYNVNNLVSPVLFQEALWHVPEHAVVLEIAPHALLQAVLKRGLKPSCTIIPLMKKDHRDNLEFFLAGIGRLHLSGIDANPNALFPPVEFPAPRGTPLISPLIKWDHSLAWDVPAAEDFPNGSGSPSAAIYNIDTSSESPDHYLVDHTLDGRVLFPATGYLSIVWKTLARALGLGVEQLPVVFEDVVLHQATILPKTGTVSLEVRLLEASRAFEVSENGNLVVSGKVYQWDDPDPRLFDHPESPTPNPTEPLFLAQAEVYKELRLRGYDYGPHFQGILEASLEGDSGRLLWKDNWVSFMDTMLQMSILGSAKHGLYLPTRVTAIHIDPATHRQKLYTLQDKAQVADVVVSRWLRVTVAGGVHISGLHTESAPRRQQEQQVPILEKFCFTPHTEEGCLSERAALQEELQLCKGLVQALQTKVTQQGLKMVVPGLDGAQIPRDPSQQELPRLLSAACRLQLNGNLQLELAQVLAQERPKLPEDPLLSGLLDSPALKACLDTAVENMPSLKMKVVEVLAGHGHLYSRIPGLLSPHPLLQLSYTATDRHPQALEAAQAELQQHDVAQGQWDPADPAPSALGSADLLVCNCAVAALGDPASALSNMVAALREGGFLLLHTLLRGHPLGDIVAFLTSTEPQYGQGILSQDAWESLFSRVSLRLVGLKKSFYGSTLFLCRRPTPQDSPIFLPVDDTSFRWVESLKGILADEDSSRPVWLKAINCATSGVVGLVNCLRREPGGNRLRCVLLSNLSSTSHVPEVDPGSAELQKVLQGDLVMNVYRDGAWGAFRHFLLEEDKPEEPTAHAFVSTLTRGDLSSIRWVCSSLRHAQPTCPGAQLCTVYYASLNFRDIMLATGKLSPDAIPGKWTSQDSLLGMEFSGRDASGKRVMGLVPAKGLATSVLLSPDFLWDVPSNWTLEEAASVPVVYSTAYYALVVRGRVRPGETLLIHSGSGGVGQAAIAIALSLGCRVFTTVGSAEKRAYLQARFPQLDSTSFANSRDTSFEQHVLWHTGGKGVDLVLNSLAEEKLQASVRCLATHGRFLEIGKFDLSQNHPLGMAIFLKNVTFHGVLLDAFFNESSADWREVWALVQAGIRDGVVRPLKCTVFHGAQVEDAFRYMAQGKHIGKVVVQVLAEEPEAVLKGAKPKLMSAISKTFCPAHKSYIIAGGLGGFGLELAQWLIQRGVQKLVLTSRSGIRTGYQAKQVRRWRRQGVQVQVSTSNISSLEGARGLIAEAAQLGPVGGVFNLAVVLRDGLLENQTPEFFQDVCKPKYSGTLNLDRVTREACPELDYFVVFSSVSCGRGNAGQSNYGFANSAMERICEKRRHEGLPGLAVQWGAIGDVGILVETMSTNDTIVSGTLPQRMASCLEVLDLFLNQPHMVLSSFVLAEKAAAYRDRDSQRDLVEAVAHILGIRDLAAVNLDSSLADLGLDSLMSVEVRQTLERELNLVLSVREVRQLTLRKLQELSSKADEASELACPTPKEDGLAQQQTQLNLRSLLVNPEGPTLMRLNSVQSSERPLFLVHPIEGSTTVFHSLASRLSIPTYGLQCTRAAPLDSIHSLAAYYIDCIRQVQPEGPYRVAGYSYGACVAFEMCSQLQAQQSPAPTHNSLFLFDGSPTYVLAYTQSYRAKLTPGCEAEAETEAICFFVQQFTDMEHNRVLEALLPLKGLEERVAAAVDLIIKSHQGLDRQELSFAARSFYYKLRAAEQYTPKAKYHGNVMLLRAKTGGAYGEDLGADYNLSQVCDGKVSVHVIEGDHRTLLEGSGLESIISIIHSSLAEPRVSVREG
H9c2 protect: cardioprotection against H2O2-induced cell death, primary screen, uHTS, H9c2 cells, ATPLite luminescence. H9c2 cardiomyocytes, H2O2 injury protection, 2 h. AID 588492, 2011. protection from H2O2 cell death, % at 20 µM. actives 0.63% (n = 360,000);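 active = compounds giving at least 50% protection of heart cells from peroxide-induced death in the single-dose screen, raw or plate-pattern-corrected value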;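 also: 0% = DMSO wells with peroxide and 100% = DMSO wells without peroxide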
Rh123 counter: fluorescence retest of MPTP screen hits in isolated mitochondria, single concentration; shares compounds with MPTP block; membrane potential, Rhodamine 123 fluorescence; inhibition, % at 10 µM; actives 78% (n = 5,000); in the data active = inhibition above about 22%;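 also: 0% = DMSO vehicle and 100% = positive control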
MPTP abs DR: mitochondrial permeability transition pore inhibitors, dose response, biochemical, absorbance, uHTS hits; actives 58% (n = 780); IC50, µM; shares compounds with MPTP block; isolated mitochondria swelling; in the data active = IC50 below about 20 µM
MPTP counter DR: fluorescent counter-screen in isolated mitochondria, dose response, counter-screen for MPTP inhibitor project, biochemical, fluorescence, uHTS hits. shares compounds with MPTP block. isolated mitochondria counterscreen, fluorescence read-out. IC50, µM. actives 49% (n = 780); in the data active = IC50 below about 80 µM
Active calls of the source: *; / = no result shown; ! = repeats disagree. Sampled rows, rich in hits. Any-hit rate of the full collection: about 3.8%.

SMILES | Yeast superoxide | aDG glyco act | MPTP block | Mot1-301 SUMO | FAS-TE inh | H9c2 protect | Rh123 counter | others
CCOC(=O)c1nnn(-c2nc(N3CCCC3)nc(N3CCCC3)n2)c1-c1ccccc1 | 98 | 0 | 7 | -8 | 17 | 7 | /
COc1ccc(NC(=O)Nc2cccc(OC)c2)cc1 | 109 | 0 | 5 | 62 | -3 | -9 | /
CC(Nc1ncnc2ccccc12)c1ccccc1 (stereo not given) | 96 | 2 | 96* | -32 | -2 | -19 | 83*
CCOC(=O)c1c(NC(=O)C2CCCCC2)sc2c1CCN(CC)C2 | 108 | 0 | 58* | 17 | -3 | 26 | -9 | MPTP abs DR=15*;MPTP counter DR=>80
COc1nc(N(C)C)nc(N(C#N)S(=O)(=O)c2ccc(C)cc2)n1 | 101 | 0 | 0 | 4 | -7 | -4 | /
O=[N+]([O-])c1cc(-c2ccccc2)cc([N+](=O)[O-])c1O | / | 0 | 78* | / | 4 | -19 | 89*
COc1ccc(Br)cc1C(=O)Nc1ccc(NC(=O)c2ccco2)cc1 | 95 | 0 | -17 | 5 | -4 | 2 | /
Clc1ccc(OCc2nnc(SCc3nc4ccccc4[nH]3)n2Cc2ccco2)cc1 | 68 | 1 | 62* | 11 | 6 | -15 | 35*
CCn1c(-c2ccco2)nc2ccccc21 | 96 | 0 | 92* | -4 | -7 | -7 | 2 | MPTP abs DR=8.7*;MPTP counter DR=>80
CCCCN1C(=N)N([C@@H](CCC)CN2CCC[C@H]2CN2C(N)=NC[C@H]2CC(C)C)C[C@H]1Cc1ccccc1 | 82 | 0 | 1 | / | -10 | -1 | /
COc1ccc(CCc2nnc(N)s2)cc1OC | 107 | 0 | 1 | 8 | -3 | 1 | /
CC(C)(C#CCN1CCCCC1)OCCOC(c1ccccc1)c1ccccc1 | 98 | 0 | 77* | -9 | 23 | -26 | 12 | MPTP abs DR=20*;MPTP counter DR=20*
COc1ccc2nc3cc(Cl)ccc3c(Nc3cc(C(C)C)c(O)cc3C)c2c1 | 111 | -1 | 84* | 143 | 5 | -22 | 109*
O=C(COc1ccc(C(=O)c2ccccc2)cc1)NC1CCCCCC1 | 117 | 2 | 53* | 25 | 18 | -24 | 31*
COc1cccc(CNC(=O)[C@@H]2CCCN2C(=O)[C@@H]2CCCN2C(=O)c2c(F)cccc2F)c1 | / | 0 | 0 | / | -7 | / | /
COc1cc(NS(=O)(=O)c2c(C(=O)N3CCOCC3)c(C)n(C)c2C)cc(OC)c1OC | 92 | 0 | -1 | -4 | -6 | -2 | /
Cc1ccccc1NC(=S)NC(NC(=O)c1ccccc1C)C(Cl)(Cl)Cl (stereo not given) | 105 | 0 | 78* | -7 | 4 | -11 | 88*
C[C@H](CO)N1C[C@H](C)[C@H](CN(C)S(=O)(=O)c2cccc(F)c2)OCc2ccccc2-c2c(n(C)c3ccccc23)C1=O | / | 0 | 0 | / | 20 | -7 | /
CC1CCCCC1N1CN=C(Nc2nc3ccccc3s2)NC1 (stereo not given) | 115 | 0 | 66* | -6 | -5 | 0 | -1 | MPTP abs DR=>100;MPTP counter DR=>80
CC(C)NC(=O)c1ccc2c(=O)n(C3CCCC3)c(=S)[nH]c2c1 | 110 | 0 | 3 | 3 | -4 | 4 | /
CC(C)(C)c1nc(NC(=O)Nc2ccccc2)sc1Br | 95 | 6 | 94* | -12 | 25 | -31 | 80*
COc1ccc(-c2csc(C(C)(NC(C)=O)c3ccccc3)n2)cc1 (stereo not given) | / | 0 | 0 | / | 1 | 1 | /
